# Only some compounds are listed: those with a hit (about 10% of all), similar ones and a draw of the others.
# GLS inhibitor – qHTS for Inhibitors of Glutaminase (GLS). Glutaminase kidney isoform, mitochondrial (Homo sapiens), O94925. GLS enzymatic activity, qHTS titration. Potency, µM (top dose mostly 45.5 µM), for the others: at the top dose activity change, negative = inhibition, most hits filed as inhibitors. hit rate 0.21% among 410,000. AID 624170, 2012; note: % is set by controls: 0 for no effect and ±100 for the full control effect
# Target sequence (O94925 whole entry, looked up, canonical isoform): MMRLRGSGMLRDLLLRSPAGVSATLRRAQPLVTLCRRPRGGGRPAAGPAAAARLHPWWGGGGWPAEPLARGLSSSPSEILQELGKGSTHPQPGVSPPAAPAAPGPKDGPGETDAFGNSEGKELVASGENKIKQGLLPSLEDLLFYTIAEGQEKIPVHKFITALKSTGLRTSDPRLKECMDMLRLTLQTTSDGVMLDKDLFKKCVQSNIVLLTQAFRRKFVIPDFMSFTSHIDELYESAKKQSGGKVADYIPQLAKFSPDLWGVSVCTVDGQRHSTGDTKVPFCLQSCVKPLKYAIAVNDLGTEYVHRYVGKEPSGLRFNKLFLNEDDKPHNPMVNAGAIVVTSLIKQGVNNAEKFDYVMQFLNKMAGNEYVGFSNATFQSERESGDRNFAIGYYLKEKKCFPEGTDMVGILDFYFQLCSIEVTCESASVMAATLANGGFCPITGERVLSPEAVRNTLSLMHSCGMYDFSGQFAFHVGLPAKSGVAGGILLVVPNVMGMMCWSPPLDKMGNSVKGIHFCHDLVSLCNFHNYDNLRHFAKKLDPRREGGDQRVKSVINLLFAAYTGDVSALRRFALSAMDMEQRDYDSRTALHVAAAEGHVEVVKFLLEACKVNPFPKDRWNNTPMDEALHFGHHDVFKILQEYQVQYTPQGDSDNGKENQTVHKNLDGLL
#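 Coupled fluorescence readout: glutamate oxidase/HRP/Amplex Red detect glutamate formed by hKGA from L-glutamine (1 mM solution added). Buffer 45 mM KH2PO4 pH 8.2, 0.02% Tween-20; reads at t0 and 30 min RT.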
# BAZ2B block – qHTS Assay for Inhibitors of BAZ2B | Bromodomain adjacent to zinc finger domain protein 2B (Homo sapiens), Q9UIF8 | AlphaScreen BAZ2B-H3K14Ac peptide displacement | Potency, µM (top dose mostly 114 µM), without a hit: at the highest dose activity change, negative = inhibition, most hits filed as inhibitors | hit rate 4.4% among 360,000 | AID 504333, 2011; note: % is set by controls: 0 for no effect and ±100 for the full control effect; nearly all actives have a fitted effect of over 60% in size
#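 BAZ2B (50 nM) with biotin-H3(5-23)K14Ac peptide (50 nM) in PBS pH 7.4, 0.01% Tween-20, preformed 30 min, then compound 30 min at room temperature; top concentration 110uM. AlphaScreen streptavidin donor/nickel chelate acceptor beads (10 ug/mL final), 20 min dark, signal read.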
# HP1b chromo inh – HTS for Inhibitors of HP1-beta Chromodomain Interactions with Methylated Histone Tails; AlphaScreen HP1-beta / biotin-H3K9me3 peptide binding; Potency, µM (titrated, usually from 114 µM), for the others: top-dose activity change, negative = inhibition, most hits filed as inhibitors; hit rate 0.56% among 390,000; note: nearly all actives have a fitted effect of over 70% in size
#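 Compound inhibition of the preformed complex between 50 nM HP1-beta and 50 nM biotinylated H3K9me3 peptide was read by AlphaScreen. Buffer was PBS pH 7.4 with 0.01% Tween-20. Incubations ran 30 min at room temperature, with 10 ug/mL donor/acceptor beads.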
# JMJD2A Tudor – qHTS Assay for Inhibitors of JMJD2A-Tudor Domain | AlphaScreen JMJD2A-Tudor / H3K4me3 peptide binding | Potency, µM (series often up to 114 µM), inactives show at the highest dose activity change, negative = inhibition, usual class: inhibitors | hit rate 4.4% among 390,000 | AID 504339, 2011; note: % is set by controls: 0 for no effect and ±100 for the full control effect; nearly all actives have a fitted effect of over 50% in size
# G9a inh – qHTS Assay for Inhibitors of Histone Lysine Methyltransferase G9a | hit rate 8.8% among 350,000 | Histone-lysine N-methyltransferase EHMT2 (Homo sapiens), Q96KQ7 | Potency, µM (series often up to 102 µM), for the others: at the top dose activity, negative = inhibition, actives largely listed as inhibitors | G9a H3K9 monomethylation, AlphaScreen, 2 h; note: % is set by controls: 0 for no effect and ±100 for the full control effect; nearly all actives have a fitted effect of over 75% in size
#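 Readings reflect AlphaScreen signal from monomethyl-H3K9 antibody detection. HMT at 20 nM; substrate b-H3K9 500 nM; cofactor SAM 20 uM; 2 h RT reaction; compounds tested as titrations in qHTS with 15 min preincubation.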
# * hit, by the source's call; ? = inconclusive; · = no result given; [ ] = another dose, or the depositor's remark. Calls come from the whole dose curve; as a rule, active = well fitted curve in the direction sought with a large enough effect; inconclusive = small, poorly fitted or top-dose-only effect, or another doubt; inactive = no such curve, though single readings can be large; an effect the other way counts as inactive or inconclusive. Potency is the fitted concentration of half-maximal effect.
SMILES,GLS inhibitor,BAZ2B block,HP1b chromo inh,JMJD2A Tudor,G9a inh
CCNC(=S)NS(=O)(=O)c1ccc(Cl)cc1,1%,-2%,-11%,25µM*,?
COc1cccc(NC(=S)Nc2ccc(O)cc2)c1,-3%,?,-20%,-20%,8.9µM*
COCCNCC(=O)N1CCCCCC1,1%,50µM*,-29%,3.5µM*,8.9µM*
CCOC(=O)NN=C1c2ccccc2-c2ccccc21,-16%,-2%,36%,-5%,13%[59 µM]
COc1cccc(CNc2ccccc2O)c1OCc1ccccc1F,0%,32µM*,45µM*,45µM*,35µM*
COc1ccc(CCNC(=S)NC2CCN(Cc3ccccc3)CC2)cc1,-6%,-20%,-1%,-17%,25µM*
NS(=O)(=O)c1ccc(NC(=O)c2csnn2)cc1,-10%,-16%,?,89µM*,22µM*
N#Cc1nc(-c2ccccc2)oc1N1CCN(C(=O)c2ccco2)CC1,-1%,2%,-18%,-28%,40µM*
O=C(c1ccc(Cl)c(Cl)c1)N1CCN(c2ccccn2)CC1,4%,0%,38%,-1%,·
COc1cccc2cc(C(=O)NCCN3CCOCC3)oc12,5%,-24%,30%,-5%,45µM*
Cc1ccc(S(=O)(=O)c2nc(-c3cccs3)oc2SC(C)C)cc1,2%,-4%,81%,26%,-34%[59 µM]
CCCCc1c(C)nc2ccccc2c1SCCC(=O)O,-7%,?,20%,-16%,50µM*
O=C(C1Cc2ccccc2O1)N1CCCCC1 (stereo not given),-4%,24%,36%,6%,-9%[59 µM]
O=C(CCN1C(=O)/C(=C/c2ccc(Cl)cc2)SC1=S)Nc1cccc(C(=O)O)c1,3%,32µM*,-39%,50µM*,45µM*
O=S(=O)(NCC1CCCN(Cc2ccccc2O)C1)c1cccc2cccnc12 (stereo not given),19%,-17%,41%,-12%,71µM*
CCN(CC)C(=O)CSc1nc2sc3c(c2c(=O)n1CCCOC)CCC3,?,9%,1%,?,-10%[0.501 µM]
COc1cc(C=NNc2ccccc2)ccc1OC(=O)c1ccccc1,3%,·,·,·,·
COc1cccc(CN2C(=O)c3ccccc3Sc3ccc(C(=O)OCc4ccco4)cc32)c1,-7%,-20%,12%[57 µM],-26%,2%[59 µM]
COc1ccc(-c2nnc(SC(C)C(=O)Nc3ccc4c(c3)OCCO4)o2)cc1 (stereo not given),1%,11%,6%,-18%,-30%[59 µM]
Cc1cc2c(cc1S(=O)(=O)Nc1cccc(C)c1C)OCC(=O)N2,9%,-1%,9%,-14%,-2%
CC(C)(CN1CCCC1)NS(=O)(=O)c1ccc(Cl)cc1,9%,6%,0%,0%,5%[12.7 µM]
CCN(CC)CC#CCC1(O)c2ccccc2-c2ccccc21,7%,-3%[57.1 µM],13%,-24%,16%[59 µM]
Cc1ccc(OCC(=O)Nc2ccc(N3CCN(S(C)(=O)=O)CC3)cc2)cc1,-3%,-4%,10%,-3%,·
O=C(NC1C(=O)NNC1c1ccccc1)c1ccccc1 (stereo not given),2%,2%,39%,-9%,-13%[59 µM]
COc1ccccc1NS(=O)(=O)c1ccc(Cl)c(NC(=O)C(C)N2C(=O)c3ccccc3C2=O)c1 (stereo not given),11%,-10%,13%,-13%,50µM*
SMILES,GLS inhibitor,BAZ2B block,HP1b chromo inh,JMJD2A Tudor,G9a inh
CC1CN(C(=O)N2CCC(C(=O)NCc3ccco3)CC2)c2ccccc2O1 (stereo not given),-3%,-33%,?,?,?
O=[N+]([O-])c1ccc(Cc2ccccn2)cc1,1%,-5%,25%,8%,6%[12.7 µM]
CN1CCC(NC(=O)c2cccc(Oc3ccccc3)c2)CC1,-9%,-12%,25%,-25%,·
N=C(N)CCCOc1ccccc1-c1ccccc1,-4%,2%,38%,3%,5%[59 µM]
Cc1cc(C)c(C(=O)COC(=O)c2cc([N+](=O)[O-])ccc2N2CCOCC2)cc1C,-7%,-25%,18%,-26%,16µM*
COc1ccc(OC)c(NC(=O)c2c(NCc3ccc(OC)c(OC)c3)sc3c2CCC(C)C3)c1 (stereo not given),-12%,?,?,50µM*,13µM*
O=C1CC(N2CCN(c3ccc(F)cc3)CC2)C(=O)N1c1ccc(F)cc1 (stereo not given),14%,-5%,38%,-3%,·
O=C(OCC(=O)N1CCCCC1)c1cccc(NS(=O)(=O)c2ccccc2)c1,6%,-37%,11%,-13%,-40%
CCC(C)Nc1nc(N)c([N+](=O)[O-])c(NCCO)n1 (stereo not given),-1%,-16%,47%,3%,14%
N#CC1=C2SCN(Cc3ccco3)CN2C(=O)CC1c1ccc(Cl)cc1 (stereo not given),-15%,·,?,?,1µM*
O=C(O)c1ccc(-n2c(=O)c3ccccc3c3ccccc3c2=O)cc1,16%,89µM*,51%,-17%,12%[0.501 µM]
CC1CCN(CC(=O)Nc2ccc(N3CCCCCC3)cc2)CC1,13%,20µM*,22µM*,20µM*,10µM*
CCOc1ccc(CC(=O)OCN2C(=O)c3ccccc3C2=O)cc1,6%,-3%,23%,-3%,40µM*
CCn1c(=O)n(CC)c2cc(N3CCCC3)c(NC(=O)c3ccccc3OC)cc21,16%,45µM*,?,?,35µM*
CCOCCCn1c(=NC(=O)c2cccs2)c(C#N)cc2c(=O)n3cccc(C)c3nc21,-5%,-7%,24%,-20%,71µM*
CCC(c1nnnn1Cc1ccco1)N1CCN(c2cc(Cl)ccc2C)CC1 (stereo not given),18%,?,?,50µM*,10%[59 µM]
CC(C)CCSc1nc2c(c(=O)[nH]c(=O)n2C)n1CCCc1ccccc1,-1%,7%,34%,-1%,40µM*
O=c1[nH]c(Cc2ccccc2)nc2scc(-c3ccccc3)c12,11%,-20%,14%,-12%,-9%
COc1ccc(C(=O)NCC(c2cccnc2)N2CCc3ccccc3C2)cc1 (stereo not given),11%,1%,6%,-16%,-6%[59 µM]
CC(C)(C)OC(=O)NCC(=O)Oc1cc2oc(=O)cc(-c3ccccc3)c2cc1Cl,11%,2%,52%,-1%,32%[59 µM]
O=C(CNC(=O)/C=C/c1ccco1)N=Nc1c(O)[nH]c2ccccc12,?,56µM*,39%,-4%,35µM*
COc1cccc(C(=O)N(C)c2nnc(-c3ccncc3)s2)c1,1%,1%,30%,-13%,79µM*
C/C(=N/Nc1ccnc2cc(Cl)ccc12)c1ccc(N)cc1,16%,45µM*,-8%,?,1.8µM*
Cc1ccc2ccccc2[n+]1CCCS(=O)(=O)[O-],-1%,-29%,55%,-18%,50µM*

# High-throughput results deposited in PubChem by National Center for Advancing Translational Sciences (NCATS).
